In PubChem BioAssay AID488839 (Broad Institute, 2010):
In all, about 330,000 compounds went through this assay and about 35 (0.01%) were called active.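 The calls were made as follows: active = highest replicate inhibition of at least 50% and at least 75% of replicates reaching 50%; inconclusive = only one of the two criteria met; inactive = both criteria failed.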 Only a sample is shown.

target: Cyclin-dependent kinase 5 (Homo sapiens) + Cyclin-dependent kinase 5 activator 1 (Homo sapiens) (UniProt Q00535+Q15078); assay: CDK5/p35 phosphotransfer blockade – biochemical, single concentration, primary screen (AID 488839); conditions: Recombinant CDK5/p35, ADP-Glo luminescence, 60 min; at 10 µM; active compounds read high;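 also: plate controls were DMSO neutral control for no effect and GW8510 at 10 µM for full effect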
Sequence (Q00535 whole entry, looked up): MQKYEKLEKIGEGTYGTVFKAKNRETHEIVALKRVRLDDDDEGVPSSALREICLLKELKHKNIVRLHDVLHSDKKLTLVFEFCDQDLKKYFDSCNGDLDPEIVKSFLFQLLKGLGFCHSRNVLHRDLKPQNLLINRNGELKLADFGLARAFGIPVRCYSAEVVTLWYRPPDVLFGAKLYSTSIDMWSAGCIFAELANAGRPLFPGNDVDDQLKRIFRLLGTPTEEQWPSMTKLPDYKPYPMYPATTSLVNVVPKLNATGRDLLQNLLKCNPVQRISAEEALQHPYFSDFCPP
Sequence (Q15078 whole entry, looked up): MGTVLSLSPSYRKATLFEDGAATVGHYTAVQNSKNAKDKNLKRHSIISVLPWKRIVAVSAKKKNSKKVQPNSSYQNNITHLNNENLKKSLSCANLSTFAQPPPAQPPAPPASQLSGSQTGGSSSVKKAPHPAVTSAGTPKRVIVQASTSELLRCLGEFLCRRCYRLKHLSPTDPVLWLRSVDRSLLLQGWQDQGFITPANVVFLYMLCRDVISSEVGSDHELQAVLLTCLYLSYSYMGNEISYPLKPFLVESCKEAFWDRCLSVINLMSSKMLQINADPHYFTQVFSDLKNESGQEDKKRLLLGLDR

inhibition, inactive:
COc1ccc(-c2csc3nc(-c4ccccc4F)oc(=O)c23)cc1OC -0.745%, CCCN1CNC(=S)N(CCc2ccccc2)C1 0.897%, OCc1n[nH]c(CO)n1 -0.355%, CC(C)COC(=O)n1c(=O)oc2ccc(S(=O)(=O)N3CCCCC3)cc21 -6.42%, COc1ccc(NC(=O)CC2C(=O)NC3CCCCC3N2C(=O)c2ccc(F)cc2)cc1 (stereo unspecified) 0.318%, CN(CC(=O)Nc1ccc(F)cc1)CC(=O)N1CCCCC1 1.08%, Cc1coc2c(O)cc3c(c12)OC1(N2CCCCC2)C(=O)NCCCC31 (stereo unspecified) -0.717%, CCCCN1C(=O)C(C)=C(C)C1OCCc1ccc(OC)c(OC)c1 (stereo unspecified) 1.7%, N/C(=N\OC(=O)Nc1ccccc1)c1ccno1 -1.08%, Cc1c2cnn(-c3ccccc3)c(=O)c2c(C)n1CCCC(=O)N1CCN(C)CC1 0.518%, COc1ccccc1NC(=O)CSc1nnc(-c2ccoc2C)n1CCc1ccccc1 -0.569%, COc1ccccc1NC(=O)c1ccc(N2CC3CC(C2)c2cccc(=O)n2C3)c(NC(=O)c2cccnc2)c1 (stereo unspecified) -1.98%, CC1C(C)N(C(=O)CCl)c2ccccc2N1C(=O)CCl (stereo unspecified) 1.01%, C[C@H](NC(=O)C1CC(=O)N(c2ccc3c(c2)OCO3)C1)C(=O)NCc1ccco1 (stereo partly specified) -0.436%, CCc1n[nH]c(=S)n1/N=C/c1c[nH]c2ccc(Br)cc12 2.39%, COC(=O)Cc1ccc(OCC(=O)NC2CCCC2)cc1 0.995%, O=C(Nc1c2c(nn1-c1ccc(F)cc1)CS(=O)C2)C12CC3CC(CC(C3)C1)C2 (stereo unspecified) -0.258%, Cc1cccc(C(=O)NCc2nnc(SC(C)C(=O)Nc3nnc(C)s3)n2C)c1 (stereo unspecified) 1.14%, COc1ccc(Cl)cc1NC(=O)COC(=O)C(CC(C)C)N1C(=O)C2CC=CCC2C1=O (stereo unspecified) -0.94%, CCOC(=O)c1ccc2[nH]c(C)c(CN3CCN(C)CC3)c(=O)c2c1 -4.67%, COc1ccc(OC)c(NC(=O)CN(Cc2ccc(Cl)cc2)S(C)(=O)=O)c1 0.423%, O=C(CSc1nnc(SCc2ccc(Cl)cc2)s1)N/N=C/c1ccccc1Cl -1.05%, O=S(=O)(NCCSc1ccccn1)c1ccc(Cl)cc1 0.39%, O=C(C1CCN(C2CCN(Cc3ccc4cc(F)ccc4n3)CC2)CC1)N1CCCC1 0.175%, COc1ccc(C(=O)Cn2nnc(-c3ccc(N4CCOCC4)cc3)n2)cc1OC -3.2%, COC(=O)c1c(NC(=O)c2c(Cl)cnn2C)sc(C)c1C -2.29%, O=c1[nH]c2ccc(S(=O)(=O)N3CCCC3)cc2[nH]1 -0.663%, CCOc1ccc(OCCSc2nc3ccccc3n2CC(=O)O)cc1 0.306%, Cc1nc(-c2nnc(SCC(=O)Nc3cc(C(F)(F)F)cc(C(F)(F)F)c3)n2C)cs1 -0.227%, CCCCCCCC(=O)OC(CN1CCCCCC1)CN1CCCC1=O (stereo unspecified) 0.855%, CC(CC(=O)Nc1ccc(F)cc1F)S(=O)(=O)c1ccc2c(c1)NC(=O)CO2 (stereo unspecified) 0.798%, COc1ccccc1NC(=O)C1CCCN(c2cc(C)nc3ncnn23)C1 (stereo unspecified) 0.792%, Cc1cccc(C)c1NC(=O)CNC(=O)C1CCCC1 0.783%, Cc1ccc(Nc2cc(=O)n(C3CCCCC3)c(=O)[nH]2)cc1C -0.561%, CC(C)NC(=O)COCc1cc(-c2ccc3c(c2)OCO3)on1 -3.05%, CC(=O)Nc1ccc(OC(=O)COc2ccc(Br)cc2)cc1 -1.45%, CCCNC(=O)c1c(Cl)cnn1-c1ccc(C)cc1 -0.745%, Cc1noc(C)c1NC(=O)Nc1ccc2c(c1)C(=O)N([C@H](C)CO)C[C@H](C)[C@@H](CN(C)S(=O)(=O)c1cn(C)cn1)O2 0.62%, O=C(CCc1nnc2ccc(NCc3ccco3)nn12)Nc1cc(F)ccc1F 0.605%, O=C(O)Cn1c(Cc2ccccc2)nc2ccccc21 -0.592%, COc1ccc(C2OC(=O)CC2C(=O)NC(C)C)cc1 (stereo unspecified) -11.3%, O=C(CC1Nc2ccccc2NC1=O)Nc1ccccc1 (stereo unspecified) 1.13%, CCCCCCSc1ccc([C@@H]2[C@@H]3C(=O)N(CC)C(=O)[C@@H]3[C@]3(C(=O)OC)CCCCN23)cc1OC -6.06%, Cc1ccccc1NS(=O)(=O)CCCCC(Cl)(Cl)Cl -0.0868%, O=C(COc1coc(CN2CCN(c3ccccc3F)CC2)cc1=O)N1CCc2ccccc21 0.232%, COc1ccc(Cl)cc1NC(=O)CN(C)CC(=O)Nc1ccc2c(c1)OCO2 1.26%, O=Cc1c(N2CCN(c3cccc(Cl)c3)CC2)nc2ccccn2c1=O -1.83%, CN1CCN(S(=O)(=O)c2ccc(N3CCN(S(=O)(=O)c4cccs4)CC3)nc2)CC1 -0.333%, CCC(C)c1ccccc1N1CC(C(=O)N2CCN(S(=O)(=O)c3ccc(F)cc3)CC2)CC1=O (stereo unspecified) 0.723%, CC(C)[C@H](NC(=O)N1CCn2c1nc1ccccc12)C(=O)NC1CC1 2.48%, COc1cc(C(=O)N2CCN(S(=O)(=O)c3ccc(C(C)C)cc3)CC2)ccc1OCC(=O)N1CCOCC1 -0.998%, Cc1cccc(NC(=O)c2ccc(OCC(=O)NCc3ccccc3)cc2)c1C 0.801%, Cc1nc2c(-c3ccc(F)cc3)c(C)nn2c(C)c1CCC(=O)NCc1ccco1 -0.00338%, CCc1ccc(C(=O)CSc2nnc(C)c(=O)[nH]2)cc1 -0.74%, Cc1cc(C)cc(Oc2nc3c(C)cccn3c(=O)c2/C=C(\C#N)C(=O)NC2CCS(=O)(=O)C2)c1 (stereo unspecified) 0.399%, CC(C)[C@H](NC(=O)N1CCn2c1nc1ccccc12)C(=O)NCCc1ccccc1 1.82%, COC(=O)c1ccccc1NC(=O)C1CCN(S(=O)(=O)c2cc(OC)ccc2OC)CC1 0.427%, N#Cc1ccc(C(=O)Nc2nc(-c3cccs3)c(C(=O)C(F)(F)F)s2)cc1 -1.16%, O=C(Cn1nc(Cc2cccnc2)c2ccccc2c1=O)NCC1CCCO1 (stereo unspecified) -0.846%, CCOC(=O)Cc1c(C)nc2c(C#N)c(C)nn2c1C -2.18%, CC(C)CCN(C(=O)c1csnn1)C(C(=O)NC1CCCC1)c1ccccc1 (stereo unspecified) 0.702%, COCc1c(N)c(C)nc(Cl)c1C#N 11.1%, O=C(Cn1nc(C(=O)O)c2ccccc2c1=O)Nc1ccc(F)cc1 0.796%, CCC(C)(C)NC(=O)C(c1ccc(OC)cc1)N(C(=O)CCC(=O)Nc1cc(C)on1)c1ccc(OC)cc1OC (stereo unspecified) -0.155%, CCSc1ccccc1C(=O)NCc1ccc(OC)cc1 0.696%, COc1ccc(OC)c(/C(C)=N\NC(=O)c2cc3cc(Cl)ccc3n2C)c1 0.107%, CS(=O)(=O)N(CC(=O)N1CCCCCC1)c1cccc(Cl)c1Cl 0.703%, CCOc1ccc(C(=O)NC2CCN(CC(=O)NCc3cccs3)CC2)cc1 1.1%, CC(C)CCNC(=O)C1CCCN(S(=O)(=O)c2ccc(F)cc2)C1 (stereo unspecified) -0.29%, COc1ccc(-c2nc3n(c(=O)c2C#N)CCS3)c(OC)c1 0.425%, CC(Sc1nnnn1C)C(=O)NC(=O)NC1CCCCC1 (stereo unspecified) -1.1%, CCc1c(C)nc2c(-c3ccccc3)c(C)nn2c1Nc1ccc(NC(C)=O)cc1 0.169%, CCN(C(=O)COC(=O)c1ccccc1O)c1cccc2ccccc12 -1.97%, COc1cccc(CC2(CO)CCCN(Cc3ccc(OC(F)F)cc3)C2)c1 (stereo unspecified) 0.552%, Cc1ccc(C2SCC(=O)N2c2ccccc2)cc1 (stereo unspecified) 0.449%, COC(=O)Nc1ncc(CN2C(=O)c3ccccc3C2=O)s1 0.873%, CCC(C)NC(=O)Cn1nc(C(F)(F)F)c2c1CCC2 (stereo unspecified) -1.07%, Cc1ccc(C)c(NS(=O)(=O)c2cc(Br)cnc2N)c1 -0.401%, CSCCC(NS(=O)(=O)c1ccccc1F)C(=O)N1CC=C(c2ccccc2)CC1 (stereo unspecified) 0.0413%, CCCCCCCC[n+]1cccc(C(=O)N2c3c(nc(N)[nH]c3=O)NC(C)C2C)c1 (stereo unspecified) -4.49%, CC(OC(=O)Cc1ccc(F)cc1)C(=O)N1CCc2ccccc21 (stereo unspecified) -7.94%, O=C(O)/C(=C/c1cccnc1)NC(=O)c1ccccc1 1.62%, O=C(O)CN1C(=O)CC(Cc2ccccc2)C1=O (stereo unspecified) -1.35%, CC(Nc1ccccc1)c1cccnc1 (stereo unspecified) -1.25%, Cc1nc2nc(COc3ccccc3)[nH]n2c(=O)c1Cc1ccccc1 -2%, Cc1csc(OCC(=O)Nc2ccc(C)c(C)c2)n1 -0.147%, CCS(=O)(=O)c1ccc(C(=O)NC)c(Cl)c1Cl -2.96%, CCc1cccc(C)c1N(C(=O)Cn1c(CO)nc2ccccc21)C(C)COC (stereo unspecified) -0.226%, O=c1c2ccccc2ccc2ccc(P(=O)(O)O)cc12 1.94%, CCC(C)N(C(=O)Cn1nc(C)c([N+](=O)[O-])c1C)C1CCS(=O)(=O)C1 (stereo unspecified) -0.0593%, Cc1c(CCO)c(=O)[nH]n1C(=O)c1c(F)cccc1F 0.283%
